Values joined by “and” are separate entries in the source; they are usually repeats but may differ in a detail not shown here. Equal values may be shown once. This is part of a sample that, as a whole, favours compounds with a hit. Of some 83,000 tested, about 20% had one in any assay.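 The endpoint reported here, percent growth, reads 100 for growth as untreated, 0 for no net growth and -100 for all cells dead.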 Active and inactive are the calls of the source. Rule for the calls: active = growth percent below 10; inactive = the rest.
system: MDA-MB-468 breast; test: NCI-60 one-dose screen, 48 h (100 = growth as untreated, 0 = no growth, -100 = all killed); details: 10 µM unless noted

Q: Which growth does the source give for `O=C(Nc1cccc(-n2cc(-c3ccncc3)c(-c3ccc(O)c(Cl)c3)n2)c1)c1ccc(Cl)c(Cl)c1` here?
A: Its growth is 68.9% (inactive).

Q: `CSc1nc2c(c(=O)[nH]1)N=C1c3ccccc3C(=O)C1C(c1ccccc1)N2` (stereo not given) was tested. Which growth did it give?
A: Its growth is 15.4% (inactive).

Q: How did the growth turn out when `COc1ccc(/C=N/C2=C(C#N)C(c3ccccc3[N+](=O)[O-])c3ccc4ccccc4c3O2)cc1` (stereo not given) was run?
A: Its growth is 104% (inactive).

Q: For `CCN1C(=O)N(CC)C2NC(SC)=NC21` (stereo not given), which growth is on record?
A: Its growth is 103% (inactive).

Q: `Cc1ccc(NC(=O)N[C@@H](Cc2cc(F)cc(F)c2)C(=O)NC2C(=O)N3CCC[C@H]3C(=O)N3CCCC[C@H]3C(=O)N[C@@H](C)C(=O)N3C[C@H](C)C[C@H]3C(=O)O[C@H]2C)c(F)c1` (stereo not given in full) was tested. Which growth did it give?
A: The growth was -12.1% (active).

Q: `CC(O)C(O)C(O)C(O)C(O)C(=O)NNc1ccccc1` (stereo not given) was tested. Which growth did it give?
A: The growth was 96.5% (inactive).

Q: `COc1ccc2sc3cccc(NCCN(C)C)c3c(=O)c2c1` was tested. Which growth did it give?
A: The growth was 52.3% (inactive) and -82% (active).

Q: `COc1ccc(-c2nc3ncccn3c2-c2nnc(-c3ccsc3C)o2)cc1` was tested. Which growth did it give?
A: The growth was 86.1% (inactive).

Q: With `COc1ccc2nc3ccccc3c(NCCNCC(C)O)c2c1` (stereo not given) as the molecule, how does the growth read?
A: Its growth is -24.6% (active).

Q: Which growth does the source give for `O=C(O)c1ccc(CNc2ccc(C(=O)CCl)cc2)cc1` here?
A: Its growth is 63.8% (inactive).

Q: For `CCN(CC)CCCNCCCNc1cc(OC)cc2cccnc12`, which growth is on record?
A: The growth was -10.4% (active).

Q: Which growth does the source give for `Cc1ccc(/C=C/C(=O)c2cccc(OCCCOc3cccc(C(=O)/C=C/c4ccc(C)cc4)c3)c2)cc1` here?
A: Its growth is 89.9% (inactive).

Q: For `O=c1ccc2nc(-c3ccccn3)nn(-c3ccccc3)c-2c1`, which growth is on record?
A: Its growth is -32.1% (active).

Q: With `O=C(N/N=C/c1ccc(Cl)cc1)c1ccc(Cc2n[nH]c(=O)c3cccnc23)cc1` as the molecule, how does the growth read?
A: The growth was 89.8% (inactive).

Q: With `C#CCN(C)CCCOc1ccc(NCc2ccc(/C=C/C(=O)NO)cc2)cc1Cl` as the molecule, how does the growth read?
A: Its growth is -47.6% (active).

Q: `NNc1ccccc1C(=O)O` was tested. Which growth did it give?
A: The growth was 102% (inactive).

Q: For `CN[C@@H](C)C(=O)N[C@H]1CCS[C@H]2CC(C)(C)[C@@H](C(=O)N[C@H]3c4ccccc4C[C@H]3OCC#CC#CCO[C@@H]3Cc4ccccc4[C@@H]3NC(=O)[C@H]3N4C(=O)[C@@H](NC(=O)[C@H](C)NC)CCS[C@H]4CC3(C)C)N2C1=O`, which growth is on record?
A: Its growth is 19.3% (inactive).

Q: With `O=C1SCN(Cc2ccccc2)CN1Cc1ccccc1` as the molecule, how does the growth read?
A: The growth was 24.8% (inactive).

Q: For `Nc1nc(N)c2cc(CNc3ccc(Cl)c(Cl)c3)ccc2n1`, which growth is on record?
A: Its growth is -75.3% (active).

Q: Which growth does the source give for `Cc1oc2nc[nH]c(=O)c2c1C(=O)/C=C/c1ccc(Cl)cc1Cl` here?
A: The growth was 86.7% (inactive).

Q: With `COc1ccc(/C(C)=C(\c2ccc(Cl)cc2)c2ccc(OCCN3CCCCCC3)cc2)cc1` as the molecule, how does the growth read?
A: Its growth is 16.1% (inactive).

Q: With `COc1cc2cc(Oc3ccc(NC(=O)c4ccccc4)cc3)c(C)nc2cc1OC` as the molecule, how does the growth read?
A: Its growth is 98.4% (inactive).

Q: How did the growth turn out when `O=C(NC1CCNCC1)c1[nH]ncc1NC(=O)c1c(Cl)cccc1Cl` was run?
A: Its growth is -37.2% (active).

Q: Which growth does the source give for `CN1CCN(Cc2ccc(NC(=O)c3cncc(C#Cc4cncc5ncccc45)c3)cc2C(F)(F)F)CC1` here?
A: The growth was 43.5% (inactive).

Q: `OCCN1CCN(c2cc(-c3cccc(OC(F)(F)F)c3)nc3ccc(N4CCCC4)cc23)CC1` was tested. Which growth did it give?
A: Its growth is 16.6% (inactive).

Q: `COC(=O)[C@H](Cc1cn(C)cn1)NC(=O)[C@@H](NC(=O)Nc1cc(C(F)(F)F)cc(C(F)(F)F)c1)C(C)(C)C` was tested. Which growth did it give?
A: Its growth is -63.1% [100 µM] (active).

Q: `COc1ccc(CNc2nccnn2)cc1` was tested. Which growth did it give?
A: The growth was 88% (inactive).

Q: Which growth does the source give for `CCOP(=O)(NC(c1ccccc1)c1ccccc1)OCC` here?
A: The growth was 104% (inactive).

Q: For `C[C@]12CC[C@@H]3c4ccc(O)c([N+](=O)[O-])c4CC[C@H]3[C@@H]1CCC2=O`, which growth is on record?
A: The growth was 71% (inactive).

Q: Which growth does the source give for `CC(O)C(NC(=O)C1CCCN1C(=O)CNC(=O)C1CC(=O)NCC(=O)NC(Cc2c[nH]c3ccccc23)C(=O)NC(Cc2ccc(O)cc2)C(=O)NCC(=O)NC(CO)C(=O)NC(CCC(N)=O)C(=O)NC(Cc2c[nH]c3ccccc23)C(=O)N1)C(=O)NCC(=O)NC(CCC(N)=O)C(=O)NC(CCCNC(=N)N)C(=O)NC(CC(=O)O)C(=O)O` (stereo not given) here?
A: Its growth is 100% (inactive).

Q: For `COc1cccc(Sc2ccc([N+](=O)[O-])c3no[n+]([O-])c23)c1`, which growth is on record?
A: The growth was 69.9% (inactive).

Q: For `CC1=C(C)C[C@]2(C(=O)O[C@H]3CCCC[C@@H]32)[S@](=O)C1`, which growth is on record?
A: The growth was 114% (inactive).

Q: `O=C(Nc1cccc(Cl)c1)Nc1cc(C(F)(F)F)ccc1Cl` was tested. Which growth did it give?
A: Its growth is 1.29% (active).

Q: Which growth does the source give for `O=C(N/N=C/[C@H](O)[C@@H](O)[C@@H](O)[C@H](O)CO)c1ccc(NC(=O)c2cccnc2)cc1` here?
A: Its growth is 105% (inactive).

Q: For `COc1cc2cc(Oc3ccc(NC(=O)Nc4cc(C(F)(F)F)cc(C(F)(F)F)c4)cc3)c(C)nc2cc1OCCN1CCOCC1`, which growth is on record?
A: The growth was -12% (active).

Q: Which growth does the source give for `O=C1c2cccnc2C(=O)c2c1c(C(=O)NCCn1ccnc1)c1ccccn21` here?
A: Its growth is -6.68% (active).

Q: For `CN1CCN(Cc2ccc(NC(=O)c3cncc(C#Cc4cnc(N)c5ccc(C#N)cc45)c3)cc2C(F)(F)F)CC1`, which growth is on record?
A: The growth was -58.4% (active).

Q: Which growth does the source give for `C/C(=C\CCc1ccoc1)CC/C=C(\C)CCCN1CCOCC1` here?
A: The growth was 5.68% (active).

Q: Which growth does the source give for `O=C(NCCCNc1nccc(-n2ccc3cccnc32)n1)c1c(F)cccc1F` here?
A: Its growth is 101% (inactive).

Q: For `Cc1ccc(-c2cc3nc(C(Cl)Cl)nc(-c4cccs4)n3n2)cc1`, which growth is on record?
A: Its growth is 39.5% (inactive).

Reference: PubChem BioAssay (NCI)
